Laboratory results reported in the supplement of paper PMC6555819.

Legend:
Assay in all cases: PBM binding z-score (relative to random genomic background probes); higher = stronger binding; sequences stand for … in GC…GCGATTGACAGCGTAGAATGAAGG
[1] = test system: LXRa:RXRa (NR concentration 270 nM, RXRa partner concentration 90 nM)
How it was run: (§1)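 Scanned fluorescence from custom Agilent 4×180K protein-binding microarrays was regression-normalized. Binding z-scores use random background probes as reference. Ligand-free nuclear receptor dimers were incubated on the arrays for 1 h and detected with antibodies against each partner (one per run).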

[2] = test system: LXRa homodimer (NR concentration 270 nM)
How it was run: as §1

[3] = test system: LXRb homodimer (NR concentration 270 nM)
How it was run: as §1

[4] = test system: PPARg:RXRa (NR concentration 180 nM, RXRa partner concentration 90 nM)
How it was run: as §1

[5] = test system: PPARg:RXRa 270nM:90nM, anti-RXR (NR concentration 270 nM, RXRa partner concentration 90 nM)
How it was run: as §1

[6] = test system: PPARg:RXRa 30nM:10nM, anti-RXR (NR concentration 30 nM, RXRa partner concentration 10 nM)
How it was run: as §1

[7] = test system: PPARg:RXRa 90nM:30nM, anti-RXR (NR concentration 90 nM, RXRa partner concentration 30 nM)
How it was run: as §1

[8] = test system: PPARg:RXRa DBDmut IVT, anti-RXR (DBD mutation: RXRa K156A/R161A, NR concentration 270 nM, RXRa partner concentration 90 nM)
How it was run: as §1

[9] = test system: PPARa:RXRa (NR concentration 270 nM, RXRa partner concentration 90 nM)
How it was run: as §1

Sequence	PBM binding z-score [1]	PBM binding z-score [2]	PBM binding z-score [3]	PBM binding z-score [4]	PBM binding z-score [5]	PBM binding z-score [6]	PBM binding z-score [7]	PBM binding z-score [8]	PBM binding z-score [9]
CCAACTAGGTCAAAGGACAGTGAAAGGCGACGTA	2.56	0.453	0.227	9.64	8.24	6.76	8.84	7.57	
GCTTAGGGGTCAAAGGTTATAGCATGAATAGAAT		1.95	2.82	11.8	9.66	9.13	10.2	5.79	
CGAACAAGGTCACCAGGACAGTGAAGAGGTTGGA	5.26	0.443	0.736	7.8	7.38	3.87	6.13	5.38	
CGAACGAGGTCAAAGGACAGTGAAAGGCGACGTA	5.87	0.528	1.21	8.64	7.62	5.48	8.31	5.27	
TAGCCTAGTTCATTCAGGGGCCAGTATAGAAAGC	0.593	0.155	0.584	0.203	0.273	-0.157	0.0192	1.65	
CGAACTAGGTCAAGGGACAGTGAAAGGCGACGTA	2.17	-0.308	-0.604	8.6	7.25	5.85	7.35	7.79	
AGAATGAGGTCATACGTAGATCAGGGAAGAAAGT	6	1.75	1.92	7.83	7.25	4.88	6.67	6.81	
TCTCGGAGGTCACGAAAGGTCAGAGCTCGACATC		6.78	2.06	8.27	7.76	5.31	7.09	4.43	
CGAACGAGGTCACCAGGACAGTGAAGAGGTTGGA	5.61	0.912	0.295	8.9	7.66	5.23	6.73	5.64	
CCAGACAGGTGAGAAGGTAACTCAGCCTCGATTA	0.435	0.0228	-0.0173	0.522	0.838	0.0404	0.628	1	
GGAACGAGGTCATTCGAGTTGATAGCATGGCGAT	6.43	1.91	1.68	6.59	6.55	3.27	5.58	5.42	
CCTACTCGGCCAAAAAGGTCATTGATGCCGATAA	4.55	4.59	0.927	1.91	3.11	0.833	2.27	1.1	
AGTCAAACTTCAGGACGAGGTAACGTAAAGCACG	-0.137	-0.0988	-0.504	0.919	-0.132	0.281	-0.00758	-0.522	
CGAACTAGGTCATTGACAGGACAGTGGATAGTAA	2.74	0.471	0.232	7.3	6.07	3.68	5.3	8.44	
CTCGAAAGGTCATGCTCAGGTGAGTATACCAAAC		3.89	2.44	7.63	8.05	4.38	6.89	4.16	
CAAACGAGGTCAAGGTCAAAGTCGGTTTGTGCCA		4.79	2.41	9.01	7.98	5.75	7.37	6.4	
CAAACTAGGTCAAGAGGTCAAAGTTCGCTTCCCG	6.59	6.51	2.33		9.13	7.44	10.1	8.34	
CAAAATAGGTCACAGAGGTCAAAGTCCGTGCGTA		7.45	2.61	9.92	8.39	6.56	8.55	7.62	

Sequence	PBM binding z-score [1]	PBM binding z-score [2]	PBM binding z-score [3]	PBM binding z-score [4]	PBM binding z-score [5]	PBM binding z-score [6]	PBM binding z-score [7]	PBM binding z-score [8]	PBM binding z-score [9]
CGAACTAGGTCGAGGACAGTGAATCTCCGCACGC	-0.0944	-0.716	-0.651	2.03	1.98	0.0747	1.23	5.71	
AACGAAAGGTCGAAGGTGAGTATACCCACCCGAA	3.94	0.129	0.37	4.7	4.9	2.35	3.92	0.349	
CCTTAGGGGTCACTCCAGGTTATAGCATCGGAGT		3.9	1.26	7.77	7.74	4.31	6.51	3.7	
CAGCATAGGTCAGGGCCAGTATAGGAGGAACGTT	2.57	-0.16	-0.316	2.08	1.98	0.464	0.958	0.577	
CTATGTAGGTTAAGGGAGTCATTCAGTTTGAAAG	0.682	-0.134		4.76	4.4	1.9	3.53	6.9	
TAGCCTAGGTCATACAGGGGCCAGTATAGAAAGC	3.34	0.359	0.751	2.36	2.35	0.845	1.62	1.94	
TCTCGGAGGACACTAAAGGTCAGAGCTCGACATC	5.15	5.33	0.134	1.47	2.94	2.78	2.97	1.65	
AATACGGGGTCACTAGGCCAGAGTAGGTACGAAT	6.53	2	2.47		8.44	5.78	7.95	5.43	
CGAACAAGGTCATTGACAGGACAGTGAATAGTAA	5.4	1.2	1.12	5.6	5.66	2.36	4.75	4.08	
GCTTACAGGTCAAAGGTTATAGCATGAATAGAAT		2.63	1.4	11.5	9.51	8.9	10.5	5.27	7.1
TGTATGAGGTTAAAGATCAGGGAACGTGGCGTCG	3.09	0.262	1.41	4.1	5.21	3	4.93	0.702	
TATACAGGGTCAAAGGCCAAAGTACGAATGTCGA	6.59	3.06	2.44	9.55	7.98	7.57	8.54	2.77	
CGAACTAGGTCGCCAGGACAGTGAAGAGGTTGGA	0.158	-0.593	-0.928	2.71	2.49	0.111	1.62	5.94	
ATCGAAAGGTCATGAGGTGAGTATACAGAAAGGC		4.02	2.52	9.07	7.95	5.41	7.18	4.25	
CGTCCAAGGTCACGGTCAGTGAAAGAGACTCGAA	6.12	0.892	0.155	7.75	7.26	4.16	6.37	4.83	
CGTCCAAGGACAATGCTAGGTCAGTGAAAGCATT	0.187	0.593	-0.885		-0.429	-0.602	-0.31	0.442	
CCTACTGGGCCAAAGAGGTCATTGATGCCGATAA	3.88	2.87	-0.243	3.95	4.73	1.71	3.75	4.23	
CAAAATAGGTCACGAAAGGTCAAAGTCGAATGAC	8.64	8.09	3.59	10.4	8.59	7.39	8.59	7.95	
